Test results published in the supplement of paper PMC8975748.
Structures can show the parent of a compound that is named as a salt.

System: Saccharomyces cerevisiae BY4741 SeMeCo community
Experiment: z-score of subpopulation abundance vs DMSO median, subpopulation auxotrophic for H; higher = larger share of this subpopulation than in DMSO controls
Conditions: 10 µM; 24 h; SM minimal medium; subpopulation (auxotrophy): H
Protocol: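 Fluorescent four-plasmid SeMeCo (self-establishing metabolically cooperating S. cerevisiae BY4741 community; plasmids pH-mRuby2, pL-mWasabi, pU-eCFP, pM-TagRFP657) was grown 24 h in minimal SM medium with each Selleck FDA-approved drug at 10 µM in 384-well plates. Cells were fixed and imaged by high-content confocal microscopy. For each auxotrophic subpopulation (and the prototroph), a z-score gives the deviation from the DMSO vehicle-control population median.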

| Structure (SMILES) | z-score of subpopulation abundance |
| --- | --- |
| O=C(CCCN1CCC(O)(c2ccc(Cl)cc2)CC1)c1ccc(F)cc1 [Haloperidol] | -0.68 |
| Cc1onc(-c2ccccc2)c1-c1ccc(S(N)(=O)=O)cc1 [Valdecoxib] | -0.55 |
| CO/N=C(\C(=O)N[C@@H]1C(=O)N2C(C(=O)O)=C(CSc3nnnn3C)CS[C@H]12)c1csc(N)n1 [Cefmenoxime hydrochloride] | 0.02 |
| COc1ccc(Cc2cnc(N)nc2N)cc1OC [Diaveridine] | -0.11 |
| Cc1ccc(-c2cc(C(F)(F)F)nn2-c2ccc(S(N)(=O)=O)cc2)cc1 [Celecoxib] | 0.01 |
| CC(=O)Oc1ccc(C(=C2CCCCC2)c2ccc(OC(C)=O)cc2)cc1 [Cyclofenil] | -0.22 |
| COCCCOc1ccnc(C[S+]([O-])c2nc3ccccc3[nH]2)c1C (stereo not given) [Rabeprazole] | 2.01 |
| Oc1ccc(Cl)c2cccnc12 [Cloxiquine] | 13.1 |
| COc1cc2c(cc1OC)-c1cc3ccc(OC)c(OC)c3c[n+]1CC2 [Palmatine] | -0.08 |
| OCCOc1ccc(/C(=C(/CCCl)c2ccccc2)c2ccccc2)cc1 [Ospemifene] | 0.74 |
| CCCCC(=O)O[C@H]1CC[C@H]2[C@@H]3CCc4cc(O)ccc4[C@H]3CC[C@]12C [Estradiol valerate] | -0.49 |
| CC[C@H](c1ccc(O)cc1)[C@@H](CC)c1ccc(O)cc1 [Hexestrol] | -0.31 |
| CO[C@@]1(NC(=O)Cc2cccs2)C(=O)N2C(C(=O)O)=C(COC(N)=O)CS[C@@H]21 [Cefoxitin sodium] | -0.25 |
| O=C(c1ccc(F)cc1)C1CCN(CCn2c(=O)[nH]c3ccccc3c2=O)CC1 [Ketanserin] | -0.82 |
| C[C@H](NCc1ccc(OCc2cccc(F)c2)cc1)C(N)=O [Safinamide] | -0.07 |
| CCCOc1ccc2c(c1)CC[C@@H]1[C@@H]2CC[C@]2(C)[C@@H](OC)CC[C@@H]12 [Promestriene] | 0.19 |
| C[C@@H](CN1CC(=O)NC(=O)C1)N1CC(=O)NC(=O)C1 [Dexrazoxane HCl (ICRF-187, ADR-529)] | -0.64 |
| O=C(O)c1ccccc1O [Salicylic acid] | -0.17 |
| CC(C)Cc1ccc(C(C)C(=O)O)cc1 (stereo not given) [Ibuprofen] | -0.54 |
| CCN(CC)CCOC(=O)c1ccc(N)cc1Cl [Chloroprocaine HCl] | -0.3 |

| Structure (SMILES) | z-score of subpopulation abundance |
| --- | --- |
| CCCCCCCCc1ccc(CCC(N)(CO)CO)cc1 [Fingolimod] | -0.65 |
| Cc1ncc([N+](=O)[O-])n1C [Dimetridazole] | 0.05 |
| O=C(Nc1cccc(C2=NCCN2)c1)Nc1cccc(C2=NCCN2)c1 [Imidocarb dipropionate] | -0.78 |
| Nc1nc2[nH]cc(CCc3ccc(C(=O)N[C@@H](CCC(=O)O)C(=O)O)cc3)c2c(=O)[nH]1 [Pemetrexed Disodium Hydrate] | 3.82 |
| COc1ccc(-c2nc3cc(C4=NNC(=O)CC4C)ccc3[nH]2)cc1 (stereo not given) [Pimobendan] | 0.76 |
| CC[C@H]1OC(=O)[C@H](C)[C@@H](O[C@H]2C[C@@](C)(OC)[C@@H](O)[C@H](C)O2)[C@H](C)[C@@H](O[C@@H]2O[C@H](C)C[C@H](N(C)C)[C@H]2O)[C@](C)(O)C[C@@H](C)C(=O)[C@H](C)[C@H]2OC(=O)O[C@@]21C [Erythromycin Cyclocarbonate] | 2.08 |
| CN1CCC[C@@H]1Cc1c[nH]c2ccc(CCS(=O)(=O)c3ccccc3)cc12 [Eletriptan HBr] | 0.1 |
| COc1ccc(C[C@H](N)C(=O)N[C@H]2[C@@H](O)[C@H](n3cnc4c(N(C)C)ncnc43)O[C@@H]2CO)cc1 [Puromycin 2HCl] | -0.66 |
| OC[C@H]1O[C@H](OCC2O[C@@H](O)[C@H](O)[C@@H](O)[C@@H]2O)[C@H](O)[C@@H](O)[C@H]1O (stereo not given in full) [Melibiose] | -0.36 |
| C[C@]12CC[C@@H]3c4ccc(O)cc4CC[C@H]3[C@@H]1CC[C@@H]2OC(=O)CCC1CCCC1 [Estradiol Cypionate] | -0.04 |
| COc1ccc(CNc2nc(N3CCC[C@H]3CO)ncc2C(=O)NCc2ncccn2)cc1Cl [Avanafil] | -0.56 |
| CCC(=O)c1c(O)cc(O)cc1O [Flopropione] | 0.18 |
| OCCN(CCO)c1nc(N2CCCCC2)c2nc(N(CCO)CCO)nc(N3CCCCC3)c2n1 [Dipyridamole] | 3.18 |
| OCCN1CCN(CCCN2c3ccccc3Sc3ccc(Cl)cc32)CC1 [Perphenazine] | 0.04 |
| Cc1c(-c2ccc(O)cc2)n(Cc2ccc(OCCN3CCCCCC3)cc2)c2ccc(O)cc12 [Bazedoxifene HCl] | 1.47 |
| COc1cc(N)c(Cl)cc1C(=O)NC1CCN(CCCOc2ccc(F)cc2)CC1OC (stereo not given) [Cisapride] | -0.08 |
| O=C(O)Cc1ccccc1Nc1c(Cl)cccc1Cl [Diclofenac Diethylamine] | -1.31 |
| Clc1ccccc1C(c1ccccc1)(c1ccccc1)n1ccnc1 [Clotrimazole] | 6.9 |
| CC(C(=O)O)c1ccc2c(c1)CC(=O)c1ccccc1S2 (stereo not given) [Zaltoprofen] | 0.04 |
| Cc1nc2n(c(=O)c1CCN1CCC(c3noc4cc(F)ccc34)CC1)CCCC2O (stereo not given) [Paliperidone] | -0.95 |
